# In the library only some 8.3% were active in any assay of this set; here they are far more common.
# Lassa entry inh: inhibitors of Lassa virus binding or cell entry | 300,000 tested, 1.2% active | AID 540256 | Potency, µM (series often up to 37.9 µM), for the others: at the highest dose activity change, negative = inhibition, most hits filed as inhibitors | Lassa virus pseudotype entry inhibition, cell reporter; calls by dose curve; tested in HEK293 cells; further: potency means the concentration at half of the fitted maximal effect; nearly all actives have a fitted effect of over 50% in size
# HCMV inh: human cytomegalovirus inhibition | HFF cells, HCMV-luciferase reporter, 72 h; active compounds read low | activity change, negative = inhibition, % at 57.5 µM | 410,000 tested, 4.5% active | AID 1259415; in the data active means activity change below about -60%; inconclusive means no clear call, values can overlap the other calls; inactive means above about -39%
#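 Two-dose cell screen: HFF monolayers treated with compounds and infected with luciferase-expressing HCMV at 1 PFU/cell, 72 h at 37C, then lysed for luciferase measurement.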
# Giardia FBPA inh: inhibitors of Giardia lamblia fructose-1,6-bisphosphate aldolase; 290,000 tested, 0.71% active; AID 2451; purified Giardia FBPA; Potency, µM (doses to about 59.6 µM), inactives show top-dose activity, negative = inhibition, actives largely listed as inhibitors; further: potency means the concentration at half of the fitted maximal effect; nearly all actives have a fitted effect of over 55% in size
# Target sequence (A8B2U2 whole entry, looked up): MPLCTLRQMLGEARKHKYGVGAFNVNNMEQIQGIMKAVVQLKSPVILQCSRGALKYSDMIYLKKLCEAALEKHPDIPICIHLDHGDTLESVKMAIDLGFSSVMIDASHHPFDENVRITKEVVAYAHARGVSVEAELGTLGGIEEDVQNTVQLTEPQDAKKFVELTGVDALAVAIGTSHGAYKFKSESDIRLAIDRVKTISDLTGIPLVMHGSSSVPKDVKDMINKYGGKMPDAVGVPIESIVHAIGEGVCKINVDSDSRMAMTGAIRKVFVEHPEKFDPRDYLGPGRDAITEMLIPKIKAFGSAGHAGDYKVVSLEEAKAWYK
#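 40 nM FBPA preincubated 10 min at RT with compound (up to 57.5 uM final), then substrate plus GAPDH/TPI/NAD/arsenate coupling and diaphorase/resazurin added. Fluorescence read after 20 min at RT, 525/598 nm.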
# Marburg entry inh: Marburg virus entry inhibition | Potency, µM (highest dose often 37.8 µM), for the others: top-dose activity change, negative = inhibition, actives largely listed as inhibitors | Marburg virus pseudotyped entry inhibition, cell reporter | 300,000 tested, 1.8% active | AID 540276; calls by dose curve; tested in HEK293 cells; further: potency means the concentration at half of the fitted maximal effect
# FMDV antiviral: blocks foot and mouth disease virus. FMDV antiviral cell-based qHTS. Potency, µM (top dose mostly 57.9 µM), inactives show top-dose activity change, negative = inhibition, usual class: inhibitors. 410,000 tested, 1.2% active. AID 1159524; calls by dose curve; tested in HEK293T cells; further: read-out not given here; potency means the concentration at half of the fitted maximal effect; nearly all actives have a fitted effect of over 45% in size
# HCV inh: inhibitors of hepatitis C virus infection; Huh7.5.1 HCVcc-Cre infection, luciferase reporter, 44 h; Potency, µM (doses to about 41.8 µM), without a hit: at the highest dose activity change, negative = inhibition, most hits filed as inhibitors; 340,000 tested, 3.4% active; AID 651820; further: potency means the concentration at half of the fitted maximal effect
#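 1,000 cells/well; 4 h culture; + compound; + HCVcc-Cre (~0.5 moi); 44 h; luciferase substrate, RT 15 min; read 15 sec.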
# * marks the source's active call; other numbers are inactive results; ? = inconclusive; nt = no result given; ! = a repeat was not active; [ ] = another dose, or the depositor's remark. Unless noted, the call rests on the fitted dose curve; in most records, active means well fitted curve in the direction sought with a large enough effect; inconclusive means small, poorly fitted or top-dose-only effect, or another doubt; inactive means no such curve, though single readings can be large; an effect the other way counts as inactive or inconclusive. On the % scale 0 is the no-effect control and ±100 the full control effect.
SMILES,Lassa entry inh,HCMV inh,Giardia FBPA inh,Marburg entry inh,FMDV antiviral,HCV inh
O=C(NCc1ccc2c(c1)OCO2)c1ccc(CS(=O)Cc2ccc(Cl)cc2)o1 (stereo unspecified),?,-30,7%,0%[46.1 µM],-13%,11µM*
Cc1nn(CC(=O)NCc2cccs2)c(=O)c2nn(-c3ccccc3)c(C)c12,2%[46.1 µM],-71*,24%,2%[46.1 µM],-4%,-17%
Cc1nc2ncnn2c(N2CCC(C(=O)NC3CCCC3)CC2)c1Cc1ccccc1,?,0,6%,-21%,-29%,?
O=C(c1ccc(F)cc1)C1CCN(Cc2ccccc2F)CC1,nt,?,nt,nt,-9%,nt
Cc1cc(C)n(-c2nc(Nc3ccccc3C)nc(-n3nc(C)cc3C)n2)n1,nt,-97*,nt,2%,nt,nt
Cc1nc(-c2ccccc2)cc(N2CCCC2)n1,5%,5,7%,-10%,8%,8.9µM*
CC(C)(C)c1ccc(CN(Cc2ccccc2)C(c2ccccn2)c2nnnn2C(C)(C)C)cc1 (stereo unspecified),5.6µM*,-29,-10%,?,-22%,10µM*
O=C(CSc1nc2ccccc2n1-c1ccccc1)Nc1ncc(Cl)cc1Cl,2.5µM*,?,7%,1.1µM*,-7%,?
CC(=O)C1=C(C)N(Cc2ccccc2)C(=O)NC1c1ccco1 (stereo unspecified),?,nt,nt,2%[14.2 µM],nt,nt
CCCCc1c(-c2ccccc2OC)ncn1CCc1ccccc1Cl,nt,?,nt,nt,35µM*,nt
O=C(/C=C/c1ccccc1)NCCC1=CCCCC1,-2%,-10,2%,?,29%,3%
CCCCN=C[C@]12CCC(O)CC1(O)CCC1[C@@H]2CC[C@]2(C)[C@H](C3C=CC(=O)O3)CCC12O (stereo partly specified),?,-97*,-4%,3.5µM*,-24%,4.5µM*
COc1ccc(CCNC(=O)c2ccc3nc(N4CCOCC4)sc3c2)cc1OC,nt,34,5%,nt,-19%,-23%
COc1cccc(NC(=O)N2CCN3CCCCC3C2)c1 (stereo unspecified),?,6,nt,nt,6%,nt
C[C@@H]1C(=O)N(S(=O)(=O)c2ccccc2[N+](=O)[O-])[C@H]1c1ccc(-c2ccccc2)cc1,nt,nt,27%,nt,nt,nt
CC1CCN(CC(CS(=O)(=O)c2ccc([N+](=O)[O-])cc2)N2CCC(C)CC2)CC1 (stereo unspecified),nt,-62*,-2%,nt,28µM*,5µM*
O=C(N[C@H]1CCC(=O)N(CCSc2ccc(Br)cc2)CC1)OCc1ccccc1,nt,-10,nt,nt,32µM*,?
CCOC(=O)c1c(NC(=O)CSc2nnc(-c3c[nH]c4ccccc34)n2CCOC)sc2c1CCCCC2,23µM*,-67*,1%,?,?,6.3µM*
COC(=O)C1=C(C)N(Cc2ccccc2)C(=O)NC1c1ccco1 (stereo unspecified),nt,nt,nt,13%[14.2 µM],nt,nt
Cc1cccc(Cn2c(=O)n(CCc3ccccc3)c(=O)c3sc4ccccc4c32)c1,25%[46.1 µM],-95*,nt,-4%[46.1 µM],1%,nt
Cc1ccc(-c2[nH]ncc2/C=N/n2c(COc3ccccc3)nc3ccccc3c2=O)cc1,?,-78*,8%,?,-23%,11µM*
O=C(N/N=C/c1cc(Br)cc(Br)c1O)c1cccc(N2CCCC2=O)c1,?,-99*,8%,?,2%,?
CCOc1ccccc1C(=O)Nc1nnc(C(C)C)s1,nt,62,-10%,nt,2%,13µM*
O=C(C(=O)N1CCC(c2ccccc2)CC1)c1ccc(F)c(F)c1,nt,-62*,nt,nt,10%,nt
COC(=O)/C=C1\S/C(=N/NC(=O)c2ccccc2)NC1=O,-2%,-15,6%,3%,-8%,0%
C[C@H]1/C=C\CC(=O)NCc2cccc(c2)CNC(=O)N[C@H]1c1ccccc1,nt,nt,2%,nt,nt,nt
CCOc1ccccc1CNC(=O)c1sc2ncccc2c1-n1cccc1,10%[46.1 µM],-22,nt,nt,0%,nt
Cc1noc(C)c1C(=O)Nc1sc(C)c(-c2ccccc2)c1C#N,14%,-104*,-22%,-1%,28µM*,3%
COC(=O)C1=C(C)NC(=O)/C1=C\c1cc(C)n(-c2ccccc2)c1C,?,-6,?,7.9µM*,15%,-15%
